The compounds below were run on Plasmodium falciparum (assay: GSK_TCMDC: Inhibition of Plasmodium falciparum Dd2 in whole red blood cells, using parasite LDH activity as an index of growth. Test compounds present at 2uM).
Type: functional
CN1CCN(c2ccc3nccc(CCN4CCC(NCc5ccc6c(n5)NC(=O)CO6)CC4)c3n2)CC1.Cl was tested, and the Inhibition was 3%.
For CC(CN(C)C)C(=O)Nc1ccc(-c2ccc(-c3nc4ccccc4[nH]3)s2)cc1 (configuration not stated), the Inhibition was 86%.
With NCCNc1ccc([N+](=O)[O-])cc1C(=O)Nc1cccc(Cl)c1 the Inhibition was 7%.
With Cl.OCCNc1nc(Nc2ccccc2)nc2ccccc12 the Inhibition was 61%.
With N#Cc1ccc(N[C@@H](CC2CCCCC2)C(=O)NCc2cc(F)c(F)cc2F)c2ccccc12.O=C(O)C(F)(F)F the Inhibition was 39%.
With COc1cc2nc(-c3ccc(Br)cc3)cc(N)c2cc1OC the Inhibition was 69%.
Compound O=C(Cn1c(SCc2cccc(F)c2F)cc(=O)c2ccccc21)N(CCN1CCCCC1)Cc1ccc(-c2ccc(C(F)(F)F)cc2)cc1.O=C(O)C(O)C(O)C(=O)O has an Inhibition of 82%.

What follows are compounds tested on HepG2 (assay: GSK_TCMDC: Percent inhibition of human HepG2 cell line. Test compounds present at 10uM.).
Type: functional
OC(CNc1ccnc(Nc2cccc(Cl)c2)n1)c1cccc(C(F)(F)F)c1 (configuration not stated) was tested, and the Inhibition was 11%.
In the case of CC(=NNC(N)=O)C1=C(O)C(c2ccccc2)N(C2CCCCC2)C1=O (configuration not stated), the Inhibition is reported as 59%.
Compound Cc1ccccc1CNc1noc(-c2c(-c3ccccc3)noc2C)n1 has an Inhibition of 0%.
CC(C)CNCc1ccc(-c2ccc(CN(C(=O)NCCc3ccccc3)C3CCN(Cc4ccccc4)CC3)cc2)cc1.O=C(O)C(F)(F)F gave an Inhibition of 37%.
With Cn1nccc1C(=O)NCCNCc1cccc(-c2csc(-c3nc4ccccc4[nH]3)c2)c1.O=C(O)C(F)(F)F the Inhibition was 30%.
With CC1(C)N=C(N)N=C(N)N1O.Cl the Inhibition was 7%.
In the case of O=C(N[C@@H](Cc1ccccc1)C(=O)O)c1cc(-c2ccc(F)cc2)no1.O=C(N[C@@H](Cc1ccccc1)C(=O)O)c1conc1-c1ccc(F)cc1, the Inhibition is reported as 0%.
Cc1cccc2nc(-c3cccc(-c4cccc(NC(=O)c5cncn5C)c4)c3)[nH]c12 gave an Inhibition of 0%.
With O=C(Nc1ccc(Oc2ccccc2)cc1)N(CCN1CCCC1)Cc1ccc(-c2ccc(CN3CCNCC3)cc2)cc1.O=C(O)C(F)(F)F the Inhibition was 48%.
Fc1ccc(C=NN=c2cc[nH]c3ccccc23)cc1 showed an Inhibition of 21%.
Work on CC(C)[C@H](NCC(=O)c1ccccc1)C(=O)O.Cl yielded an Inhibition of 6%.
In the case of COc1ccc(-c2ccc(NC(=O)c3ccc(C#N)cc3)cc2)cc1CN1CCC(O)CC1.O=C(O)C(F)(F)F, the Inhibition is reported as 24%.
O=C(NC1CCN(CCN2CCC(c3cn(CCO)c4ccccc34)CC2)CC1)c1ccc(-c2ccc(C(F)(F)F)cc2)cc1 showed an Inhibition of 30%.
For COc1ccc(CC(=O)NC(CCN2CCC3(CCc4ccccc43)CC2)c2ccc(Cl)c(Cl)c2)cc1 (configuration not stated), the Inhibition was 28%.
In the case of O=C(c1ccc(-c2ccc(-c3nc4cc(C(F)(F)F)ccc4[nH]3)s2)cc1)N1CCN(CCc2ccccc2)CC1, the Inhibition is reported as 23%.
CCOc1cc2c(cc1S(=O)(=O)c1ccc(COc3ccc(C(F)(F)F)cc3)cc1)CCN(C)CC2.Cl showed an Inhibition of 27%.
Cc1cc(C(=O)CN2C(=O)NC(C)(c3ccc4ccccc4c3)C2=O)c(C)n1Cc1ccco1 (configuration not stated) was tested, and the Inhibition was 12%.
In the case of Cc1ccc(NC(=O)N2CCCN(CCCCCNC(=O)/C=C/c3ccc(Cl)c(Cl)c3)CC2)cc1, the Inhibition is reported as 12%.
CCn1c(-c2nonc2N)nc2c(-c3ccccc3)ncc(OCCCCNCCc3ncc[nH]3)c21.O=C(O)C(F)(F)F was tested, and the Inhibition was 34%.
O=C(O)C(F)(F)F.O=S(=O)(NCCN1CCCC1)c1ccc(-c2ccc(CNCc3ccc(F)cc3)cc2)cc1F showed an Inhibition of 40%.
For CN(C)c1ccc(OCCCCCCOc2ccccc2)cc1.Cl, the Inhibition was 0%.
Work on Cc1ccc(Nc2nc(C)cc(N3CCN(CCc4ccccc4)CC3)n2)cc1 yielded an Inhibition of 6%.
With O=C(NCCNc1ccnc(Nc2ccc(F)cc2)n1)Nc1ccccc1F the Inhibition was 22%.
CC12CCC(=O)N1C(C(=O)Nc1cccc(C(=O)Nc3cccc(C(F)(F)F)c3)c1)CS2 (configuration not stated) gave an Inhibition of 6%.
With COc1ccccc1NC(=O)Nc1ccc(-c2cccc(-c3nc4ccccc4[nH]3)c2)cc1 the Inhibition was 42%.
In the case of CCC(CC)N1C(=O)C(c2ccccc2)(c2ccccc2)N=C1N.O=CO, the Inhibition is reported as 14%.
Compound Cc1cc(NC2CCCC2)nc(Nc2ccccc2C)n1 has an Inhibition of 0%.
Compound O=C(Cn1c(SCc2cccc(F)c2F)cc(=O)c2ccccc21)N(CCCn1ccnc1)Cc1ccc(-c2ccc(C(F)(F)F)cc2)cc1 has an Inhibition of 21%.
Work on COc1ccc(CNCc2ccccc2)cc1-c1cccc(S(=O)(=O)NCCN2CCCC2)c1.O=C(O)C(F)(F)F yielded an Inhibition of 37%.
COc1ccc(C(c2ccc(N(C)C)cc2)c2ccc(N(C)C)cc2)cc1 gave an Inhibition of 72%.
